PubChem BioAssay AID2289 (National Center for Advancing Translational Sciences (NCATS), 2010)
The whole screen tested about 340,000 compounds, of which about 3,300 (0.97%) were called active. Roughly 9% stayed inconclusive and do not appear here. Calls come from the whole dose curve; as a rule, active = well fitted inhibition curve with a large enough effect; inconclusive = small, poorly fitted or top-dose-only effect, or effect the other way; inactive = flat fitted curve, though single readings scatter. The list shows a part of the results.

Assay: qHTS Assay for Modulators of miRNAs and/or Inhibitors of miR-21; note: nearly all actives have a fitted effect of over 55% in size
Settings: HeLa miR-21-FLuc reporter, luciferase luminescence, 48 h; actives lower the signal
Summary of the method: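 HeLa cells stably expressing CMV-driven firefly luciferase with a downstream miR-21 binding sequence, endogenously expressing miR-21, were treated with titrations (up to about 40uM final) for 48 hours at 37 degree Celsius. Luciferase luminescence was read after lysis.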
Potency is the fitted concentration of half-maximal effect.

Potency, active:
O=C(N/N=C\C=C\c1ccco1)c1cc(-c2ccc3ccccc3c2)n[nH]1 4.14 µM
CCOc1ccccc1NC(=O)CN1C(=O)CC(c2ccc(C)c(C)c2)=Nc2ccccc21 8.26 µM
O=C(COc1ccc2c(c1)OCO2)Nc1ccccc1C(F)(F)F 16.5 µM
COc1ccc(-c2nc(-c3cccnc3)no2)cc1 0.826 µM
CSc1ccc(/C=N/NC(=O)c2cccs2)cc1 1.31 µM
CCC(C(=O)N1CCN(c2cccc(C)c2C)CC1)n1nc(C)c2sc3ccccc3c2c1=O (stereo not drawn) 8.26 µM
CCOC(=O)CCSc1nc(C)c2cc(OC)ccc2n1 8.26 µM
CCOC(=O)c1c(C)nc(-c2ccccc2)nc1N 4.65 µM
C/C(=N\N=C\c1ccc(N(C)C)cc1)c1cccc([N+](=O)[O-])c1 13.1 µM
COc1ccc(-c2noc(-c3ccco3)n2)cc1OC 1.65 µM
Cc1ccc(C2=NN(S(C)(=O)=O)C(c3ccc4c(c3)OCO4)C2)cc1 (stereo not drawn) 0.521 µM
CCOC(=O)c1cc(C(=O)Nc2ccc(C)c(F)c2)nn1C 4.65 µM
Cc1ccc(/C=N/NC(=O)c2cccs2)s1 7.36 µM
COc1ccc(NC(=S)Nc2ncccc2C)cc1OC 5.21 µM
COC(=O)c1ccc(CSC2=NCCS2)cc1 4.65 µM
Cc1nc2ccc(NC(=O)c3ccccc3)cc2s1 5.85 µM
O=[N+]([O-])c1ccc2nc(SCc3cn4ccccc4n3)[nH]c2c1 18.5 µM
O=C(COc1ccc2c(c1)OCO2)Nc1ccc(Cl)cn1 2.07 µM
O=C(COc1ccc2c(c1)OCO2)Nc1cccc(F)c1 8.26 µM
CCOC(=O)c1cc(C(=O)Nc2ccccc2F)nn1C 1.85 µM
O=[N+]([O-])c1ccc(Cc2nnc(-c3ccc(F)cc3)o2)cc1 0.826 µM
O=[N+]([O-])c1cccnc1NCCNc1ncc(C(F)(F)F)cc1Cl 2.93 µM
COc1ccc(-c2nc(-c3cccnc3)no2)cc1OC 16.5 µM
COc1cccc(-c2cc(C(=O)NC3CCCCC3)no2)c1 2.07 µM
O=C(NC1CCCC1)c1cc(-c2ccccc2)on1 2.93 µM
c1ccc(Nc2nc(-c3ccccc3)ns2)cc1 0.414 µM
Cc1ccc(OCc2ccc(Br)cc2)c([N+](=O)[O-])n1 2.61 µM
Cc1nc2ccc(NC(=O)c3ccc4ccccc4n3)cc2s1 3.69 µM
COc1cc(/C=N/NC(=O)c2cccs2)ccc1O 10.4 µM
COc1ccc2nc(-c3ccccc3)cc(OC)c2c1 14.7 µM
CCOc1ccc(NC(=O)NC2CCCCCCC2)cc1 2.93 µM
C/C(=N\Nc1nncc2ccccc12)c1cccc(OC(F)F)c1 0.414 µM
Cc1nn(Cc2ccccc2)c(Cl)c1C(=O)NCCc1ccccc1 2.33 µM
CN(C)Cc1c(-c2ccc(Cl)cc2)nc2ccccn12 6.56 µM
Nc1nnnn1/N=C/c1ccc(N2CCCCC2)c([N+](=O)[O-])c1 16.5 µM
Cc1ccc(/C(N)=N/OC(=O)c2ccc3c(c2)OCO3)cc1 0.464 µM
Cc1nc(Cl)cc(N/N=C/c2ccc(O)cc2)n1 18.5 µM
CCOC(=O)c1oc2c(c1C)/C(=N/O)CCC2 11.7 µM
Cc1nc(-c2nc(-c3c(C(=O)NN)noc3C)cs2)cs1 4.14 µM
CCN(CC)S(=O)(=O)c1nnc(NC(=O)COc2ccc(Cl)cc2)s1 0.521 µM
Nc1nc2ccc(-c3nc4ccccc4o3)cc2s1 0.927 µM
c1cnc(SCCOc2cccc3ccccc23)nc1 3.29 µM
C[C@H](NS(=O)(=O)c1ccc(Cl)cc1)C(=O)OCC(=O)NC(=O)Nc1ccc2c(c1)OCCO2 13.1 µM
Cc1cc(C(=O)CN2C(=O)NC3(CCCCC3C)C2=O)c(C)n1Cc1cccs1 (stereo not drawn) 5.21 µM
O=C1/C(=C/c2ccccc2)CCCc2ccccc21 7.36 µM
C/C(=N\Nc1nncc2ccccc12)c1ccc(C(C)(C)C)cc1 7.36 µM
CC(C)c1ccc(NC(=O)COc2ccccc2)cc1 7.36 µM
COc1ccc(Oc2nnc(C)c3ccccc23)cc1 4.14 µM
Cc1nc2ccccc2nc(C)c1=NOCc1ccc(C#N)cc1 11.7 µM
CC(=O)Nc1ccc(-c2nc3cc(Cl)ccc3o2)cc1 0.369 µM
O=C1CCC(=O)N1c1ccc(-c2nc3ccccc3s2)cc1 0.521 µM
CS(=O)c1ccccc1-c1nc(-c2ccc(Cl)cc2)no1 (stereo not drawn) 6.56 µM
Cc1cc(=O)oc2cc(NC(=O)c3ccccc3Cl)ccc12 3.69 µM
Nc1ccc(SCc2nc3cccc4c3n2CCC4)cc1 14.7 µM
O=C1NC(=S)N/C1=C/c1cccc2ccccc12 14.7 µM
CCOc1ccc(C2=NC(c3ccc(OC)cc3)=Nc3ccc(Cl)cc3N2)cc1 18.5 µM
Cc1ccc(NC(=O)NCc2c(C)nn(C)c2C)cc1Cl 5.21 µM
CC1CCCCN1C(=O)c1cc2c(=O)n3ccccc3nc2s1 (stereo not drawn) 16.5 µM
O=C(CSc1nnc2sc3ccccc3n12)c1ccco1 16.5 µM
COc1cc(SC)ccc1C(=O)NCC1CCCCC1 10.4 µM
CCCc1cc(C(=O)Nc2ccc(CC)cc2)no1 5.21 µM
O=C(c1ccncc1)N1N=C(c2ccc(Cl)cc2)CC1c1ccccc1O (stereo not drawn) 6.56 µM
COc1n[nH]c(C(=O)Nc2nc3ccccc3s2)c1[N+](=O)[O-] 6.56 µM
COc1ccccc1C1N=C(c2ccccc2C)NO1 (stereo not drawn) 7.36 µM
CN1CCSc2ccc(C(=O)Nc3ccc(Cl)cc3)cc21 1.04 µM
CCCCNC(=O)c1cccc(NC(=O)c2nsc3ccccc23)c1 2.93 µM
C=CCn1c(C)cc(C(=O)COC(=O)c2ccc(N)c([N+](=O)[O-])c2)c1C 1.85 µM
CCOC(=O)NC(=O)CSc1nc(-c2ccc(C)c(C)c2)cn1-c1ccccc1 6.56 µM
